VP16 counter – counter-screen for ROR gamma inhibitors: Gal4-VP16 reporter | AID 2546 | 3.5% of 310,000 active | Potency, µM (doses to about 53.6 µM), for inactives: at the highest dose activity, negative = inhibition, usual class: inhibitors | Drosophila S2 Gal4-VP16 UAS-luciferase, luminescence, 20 h;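 note: Gal4-VP16 expression switched on by copper sulfate through the metallothionein promoter; potency is the fitted concentration of half-maximal effect; nearly all actives have a fitted effect of over 50% in size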
RORg inh – blocks mouse ROR gamma transcriptional activity. P51450. Drosophila S2 Gal4-RORgamma UAS-luciferase reporter, 20 h. Potency, µM (top dose mostly 53.6 µM), inactives show at the highest dose activity change, negative = inhibition, most hits filed as inhibitors. 5.4% of 310,000 active; note: potency is the fitted concentration of half-maximal effect; nearly all actives have a fitted effect of over 60% in size
Target sequence (P51450 whole entry, looked up, the tested form may be a part): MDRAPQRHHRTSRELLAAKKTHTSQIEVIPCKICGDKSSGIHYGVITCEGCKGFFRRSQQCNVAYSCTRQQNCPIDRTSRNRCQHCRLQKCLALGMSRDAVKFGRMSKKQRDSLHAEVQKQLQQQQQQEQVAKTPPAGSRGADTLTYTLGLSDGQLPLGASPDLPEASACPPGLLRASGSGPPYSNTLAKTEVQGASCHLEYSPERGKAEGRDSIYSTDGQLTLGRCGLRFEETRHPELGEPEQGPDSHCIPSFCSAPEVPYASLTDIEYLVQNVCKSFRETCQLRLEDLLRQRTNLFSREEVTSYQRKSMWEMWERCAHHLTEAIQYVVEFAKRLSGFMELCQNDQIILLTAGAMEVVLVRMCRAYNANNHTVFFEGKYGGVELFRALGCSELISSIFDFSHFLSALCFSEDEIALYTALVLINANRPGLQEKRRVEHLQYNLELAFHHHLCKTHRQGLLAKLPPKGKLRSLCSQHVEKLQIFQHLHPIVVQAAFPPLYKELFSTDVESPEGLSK
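In this cell-based reporter format, copper sulfate (700 uM final) drives Gal4–ROR gamma fusion expression from a metallothionein promoter in Drosophila Schneider cells; compounds preincubated 1 hr, reporter read after 20 hr at ambient temperature.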
IL-1B inflam inh – inflammasome signaling inhibition, IL-1 beta readout; THP-1 LPS/ATP IL-1B secretion, AlphaLISA, 16 h; hits give low values; activity change, % at 57.5 µM; 4.7% of 360,000 active; AID 743279; in the data active = activity change below about -50%; inconclusive = mostly about -30% to -49%
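Secreted IL-1B measured by AlphaLISA bead assay after 16 h compound exposure of THP-1 cells; compounds (final up to 57.5 uM) added 1 h before LPS (250 ng/mL) and ATP (1.25 mM) stimulation; lower signal means less secretion.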
TDP1 cell CPT – growth inhibition of DT40 Tdp1-/-;hTDP1 cells with camptothecin (screen for TDP1 inhibitors) | 12% of 420,000 active | chicken DT40 Tdp1-/-;hTDP1 cells + 20 nM CPT, ATP luminescence, 48 h | Potency, µM (highest dose often 46.2 µM), inactives show at the highest dose activity change, negative = growth inhibition, usual class: inhibitors; note: potency is the fitted concentration of half-maximal effect; nearly all actives have a fitted effect of over 55% in size
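Chicken DT40 Tdp1-/- cells stably complemented with human TDP1 were seeded at 400 cells/well in medium containing 20 nM camptothecin, exposed to pin-transferred compounds, and grown at 37 °C for at least 48 hr. Viability was read as ATP luminescence.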
LDHA inh – blocks human lactate dehydrogenase A. 0.15% of 480,000 active. purified LDHA, NADH/diaphorase-resazurin fluorescence; hits give low values. activity change, % (values are at about 110 or 230 µM). P00338; in the data active = activity change below about -30%; inconclusive = mostly about -25% to -30%;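 note: plate controls were DMSO wells for no effect and wells without enzyme for full effect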
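Remaining NADH was detected by diaphorase (0.133 mg/mL) converting 37 µM resazurin to fluorescent resorufin, read at 0 and 20 minutes. The preceding 5-minute room-temperature reaction used 2 nM LDHA, 0.2 mM sodium pyruvate and 0.06 mM NADH at pH 7.4.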
DT40 TDP1 no CPT – qHTS for Inhibitors of human tyrosyl-DNA phosphodiesterase 1 (TDP1): qHTS in cells in absence of CPT | DT40 Tdp1-/- hTDP1 cells, no CPT, ATP luminescence, 48 h | Potency, µM (series often up to 46.2 µM), for the others: at the highest dose activity change, negative = growth inhibition, usual class: inhibitors | 15% of 420,000 active; note: potency is the fitted concentration of half-maximal effect; nearly all actives have a fitted effect of over 55% in size
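A cellular qHTS used chicken DT40 cells lacking endogenous Tdp1 but carrying stably transfected human TDP1. Compounds were applied without camptothecin, and cell growth kinetics were judged by ATP-dependent luminescence after ≥48 hr.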
Numbers without * were called inactive; ? = inconclusive; . = not tested or not shown; [ ] = another dose, or the depositor's remark. Hits are enriched below; roughly 18% of the tested compounds scored in any of these assays. Unless noted, calls come from the whole dose curve; as a rule, active = well fitted curve in the direction sought with a large enough effect; inconclusive = small, poorly fitted or top-dose-only effect, or another doubt; inactive = no such curve, though single readings can be large; an effect the other way counts as inactive or inconclusive. Unless noted, % is set by controls: 0 for no effect and ±100 for the full control effect.

SMILES | VP16 counter | RORg inh | IL-1B inflam inh | TDP1 cell CPT | LDHA inh | DT40 TDP1 no CPT
Cc1cc(C)cc(N=C2NC(=O)/C(=C/c3cccs3)S2)c1 | 15.8µM* | ? | 8.7 | ? | -21.5 | 13µM*
COc1ccc(S(=O)(=O)NNS(=O)(=O)c2ccc(OC)c(OC)c2)cc1OC | . | . | 29.3 | -12.4% | -81.3* | -17.1%
COc1ccc(OC)c(C(=O)CSc2nccc(-c3ccc(Br)cc3)n2)c1 | -10.6% | ? | -14.2 | ? | -11.0 | 29.1µM*
COc1c(C)cc(S(=O)(=O)Nc2cccc(-c3ccc(N4CCOCC4)nn3)c2)c(C)c1C | . | . | . | 23.1µM* | 2.5 | ?
CCS(=O)(=O)c1ncc(Cl)c(C(=O)Nc2ccc(S(=O)(=O)N3CCC(C)CC3)cc2)n1 | 4.47µM* | 3.16µM* | -103.9* | 1.84µM* | -1.0 | 2.59µM*
COc1ccccc1NC(=O)c1ccc(NC(=O)CN(C)Cc2ccccc2F)cc1 | 0.1% | 17.1% | . | -8.3% | -0.8 | 23.1µM*
c1nc2n(n1)C1=C(CCCC1)C1(CCCCC1)N2 | ? | 2.51µM* | -5.6 | -7.6% | -0.9 | -9.9%
COc1cc2ccccc2cc1C(=O)N1CCN(CC(=O)Nc2ccccc2Cl)CC1 | . | . | . | . | 2.9 | .
CC1=C(CC[C@@H](C)CO)OC2CC3C4CCC5CC(O)CCC5(C)C4CC(=O)C3(C)C12 (stereo partly drawn) | . | . | -66.2* | ? | -3.5 | ?
COc1ccc(C(=O)NCCNC(=O)c2ccccn2)cc1 | 6.7% | 12.7% | 5.3 | -1.0% | -3.3 | -8.3%
CC(=O)c1cnn(-c2cc(Nc3ccc(F)cc3F)nc(C)n2)c1C | . | . | . | . | -0.8 | .
Cc1ccc(-c2nn(-c3ccccc3)cc2NC(=O)c2ccccc2)cc1 | -9.6% | 5.5% | ? | 20.6µM* | -2.9 | 20.6µM*
COCCOC(=O)c1ccc(NC(=O)COc2ccc([N+](=O)[O-])cc2)cc1 | -2.4% | 10.9% | 9.2 | -27.6% | -9.4 | ?
CCCCn1c(=O)[nH]c(=O)c2c1nc(-c1ccc(OC)c(OCc3ccccc3)c1)n2C | . | . | . | . | -16.7 | .
Cc1cccc(S(=O)(=O)c2c(N)n(/N=C/c3ccccc3)c3nc4ccccc4nc23)c1 | -8.3% | -7.8% | -29.3 | -22.8% | -2.8 | ?
Cc1cccc(C(C)C)c1NC(=O)C1CN(S(=O)(=O)c2ccccc2)CCN1S(=O)(=O)c1ccccc1 (stereo not drawn) | -0.7% | 10.0% | -14.2 | 25.9µM* | -5.1 | 18.4µM*
CC(=O)OCC(=O)[C@@]12OC(C)(C)OC1CC1C3CC(F)C4=CC(=O)C=C[C@@]4(C)[C@@]3(F)C(O)C[C@]12C (stereo partly drawn) | -18.1% | -6.5% | . | 8.2% | . | -1.1%
Cc1ccc(OCC(=O)NCC(c2ccc(Cl)cc2)N2CCCCC2)cc1 (stereo not drawn) | . | . | . | ? | -3.6 | ?
O=C1N/C(=C/c2cccn2-c2ccccc2)C(=O)N1Cc1ccc(F)cc1 | 10µM* | 30.2% | 11.2 | 5.2% | -7.7 | -7.5%
CCCCn1c(=N)n(CC(=O)c2ccco2)c2ccccc21 | -11.0% | -30.5% | ? | ? | -6.7 | ?
COc1ccc(CNC(=O)c2sc(-c3ccc(C)cc3)nc2C)cc1 | . | . | . | . | 0.8 | .
Cc1cccc(NC(=S)NNc2ncc(C(F)(F)F)cc2Cl)c1 | 12.6µM* | 15.8µM* | -13.6 | ? | -5.1 | ?
Cc1ccc(CN2CCC(CNC(=O)c3cnn(-c4ccccc4)c3C3CCN(C(=O)OC(C)(C)C)CC3)CC2)cc1 | . | . | . | 14.6µM* | -2.5 | 14.6µM*
Cc1ccc(Cl)cc1NC(=O)C(=O)c1c(C)[nH]c2ccccc12 | . | . | . | . | 8.4 | .
